The text below walks through data of PubChem BioAssay (NCATS).

The structures appear in SMILES notation. Results filed as inconclusive are left out. The source made the active and inactive calls. Calls follow the shape of the full dose curve.

Sequence of Peroxisome proliferator-activated receptor delta (Homo sapiens) (Q03181 whole entry, looked up): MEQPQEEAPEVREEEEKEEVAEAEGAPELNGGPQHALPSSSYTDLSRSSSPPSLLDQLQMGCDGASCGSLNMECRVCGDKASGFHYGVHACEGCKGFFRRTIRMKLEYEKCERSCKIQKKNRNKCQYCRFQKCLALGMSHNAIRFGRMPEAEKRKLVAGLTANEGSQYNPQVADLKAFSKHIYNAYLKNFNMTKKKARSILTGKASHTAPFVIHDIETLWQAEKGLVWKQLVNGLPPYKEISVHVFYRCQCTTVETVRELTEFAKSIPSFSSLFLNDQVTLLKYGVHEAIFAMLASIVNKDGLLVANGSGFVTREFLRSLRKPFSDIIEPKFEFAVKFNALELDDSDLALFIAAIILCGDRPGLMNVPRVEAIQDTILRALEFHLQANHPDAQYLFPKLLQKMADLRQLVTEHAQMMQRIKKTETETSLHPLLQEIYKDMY

The assay addresses Peroxisome proliferator-activated receptor delta (Homo sapiens) (UniProt Q03181). Nature of the assay: qHTS assay for small molecule agonists of peroxisome proliferator-activated receptor delta signaling (AID 588534). Conditions: HEK293T PPARdelta-UAS-bla, beta-lactamase ratio, 18 h; series mostly up to 76.7 µM. The gist of the method: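 Cell-based beta-lactamase reporter assay run in agonist mode: cells seeded and incubated 5 hrs at 37 C, compounds added and incubated 18 hrs at 37 C. CCF4 dye fluorescence read after 2 hrs at RT; EC50 and efficacy from Hill fits.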
Regarding `CCCCOCCOCCOC(C)=O`, the result was inactive.
As to `CCCCCCCCC/C=C/CC1CC(=O)OC1=O` (stereo not given), the outcome was inactive.
The same measure for `C=CC(=O)OCC(C)OCC(C)OCC(C)OC(=O)C=C` (stereo not given): “inactive”.
Regarding `Nc1ccc([N+](=O)[O-])c(N)c1`, the outcome was inactive.
The same measure for `Nc1ccccc1S(=O)(=O)O`: “inactive”; for `Fc1ccccc1`: “inactive”; for `COC(=O)CCCCC(=O)OC`: “inactive”.
As for `CCCCC/C=C\C/C=C\CCCCCCCC(=O)OC`, the outcome was inactive.
With `ON=C1CCCCC1` the entry was “inactive”; with `CCCCCCCCCCCCN`, “inactive”; with `C/C=C\c1ccc(OC)cc1`, “inactive”.
With `N[C@@H](Cc1ccccc1)C(=O)O`, the outcome was inactive.
The same measure for `CC(C)(C)c1ccc(OCC2CO2)cc1` (stereo not given): “inactive”.
For the compound `O=C(c1ccc(Cl)cc1)c1ccc(Cl)cc1`, the outcome was inactive.
With `CC(C)(C)C1CCC(O)CC1` (stereo not given), the outcome was inactive.
With `CCO[Si](CCCN)(OCC)OCC` the entry was “inactive”.
The same measure for `ClC/C=C/CCl`: “inactive”.
Turning to `Nc1nccs1`, the outcome was inactive.
The same measure for `OC1CCCC1`: “inactive”; for `OC/C(Br)=C(\Br)CO`: “inactive”.
`C=CC(=O)NC(C)(C)CS(=O)(=O)O`: the result was inactive.
With `O=C(Cl)c1c(Cl)cccc1Cl` the entry was “inactive”; with `CC(=O)c1nccs1`, “inactive”; with `COC(=O)c1ccccc1`, “inactive”.
The same measure for `O=[N+]([O-])c1cccc(I)c1`: “inactive”; for `O=C=NC1CCC(CC2CCC(N=C=O)CC2)CC1` (stereo not given): “inactive”; for `FC(F)(F)c1ccc(Cl)c(Cl)c1`: “inactive”.
For `O=C(O)c1ccc(C(=O)O)c(C(=O)O)c1`, the outcome was inactive.
With `O=C1CCCCCCCCCCC1` the entry was “inactive”.
On to `COC(=O)C(C)Oc1ccc(Oc2ncc(C(F)(F)F)cc2Cl)cc1` (stereo not given), for which the result was inactive.
On to `CCCCCNCCCCC`, for which the result was inactive.
As for `C/C(=C\C(C)CC(C)CC(C)C)C1CC(=O)OC1=O` (stereo not given), the result was inactive.
With `Cc1ccc(Br)cc1` the entry was “inactive”.
The same measure for `Nc1cc([N+](=O)[O-])ccc1O`: “inactive”; for `CC=C(Cl)Cl`: “inactive”.
With `COC(=O)c1ccccc1C(=O)O` the entry was “inactive”; with `CC(C)Nc1ccccc1`, “inactive”.
In the case of `CO[Si](OC)(OC)c1ccccc1`, the result was inactive.
With `CCOC(C)(C)C` the entry was “inactive”; with `C[C@H]1C[C@H]2[C@@H]3CCC4=CC(=O)C=C[C@]4(C)[C@@]3(F)[C@@H](O)C[C@]2(C)[C@@]1(O)C(=O)CO`, “inactive”.
